Laboratory results: PubChem BioAssay AID1159580 (chemical genetic matrix, 2015)
About 2,000 (36%) of roughly 5,500 compounds were called active. Inconclusive results (about 18%) are left out. Cut-off read from the data, not from the text of the source: active = normalized growth mostly below about 0.91 (no sharp cut-off); inconclusive = no clear call, values can overlap the other calls; inactive = mostly above about 0.92. The list shows a part of the results.

Assay: chemical genetic growth profiling, strain panel (AID 1159580);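 note: tested at 20 µM; growth read once vehicle control cultures reached saturation at 30 °C; 1 = growth at the plate median or of vehicle wells; lower values mean less growth of the strain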
Conditions: growth OD

Measured: normalized growth

CC(=O)[C@H]1CCC2C3C[C@H](C)C4=CC(=O)CC[C@]4(C)C3[C@@H](O)C[C@@]21C (some centres undefined)
inactive: S. cerevisiae deletion strains, locus YJR075W, strain HOC1, active compounds read low 0.993 | S. cerevisiae deletion strains, locus YKL009W, strain mrt4, active compounds read low 0.991 | S. cerevisiae deletion strains, locus YKL068W, active compounds read low 0.977 | S. cerevisiae deletion strains, locus YKL085W, strain MDH1 (second series), active compounds read low 0.96 | S. cerevisiae deletion strains, locus YKL085W, strain MDH1, active compounds read low 0.96 | S. cerevisiae deletion strains, locus YKL160W, strain elf1, active compounds read low 0.956 | S. cerevisiae deletion strains, locus YKL190W, strain CNB1, active compounds read low 0.989 | S. cerevisiae deletion strains, locus YKR001C, strain vps1, active compounds read low 0.998 | S. cerevisiae deletion strains, locus YKR026C, strain gcn3, active compounds read low 0.986 | S. cerevisiae deletion strains, locus YKR091W, strain srl3, active compounds read low 0.977 | S. cerevisiae deletion strains, locus YLL001W, strain dnm1, active compounds read low 0.947 | S. cerevisiae deletion strains, locus YLL026W, active compounds read low 0.99 | S. cerevisiae deletion strains, locus YLL041C, strain sdh2, active compounds read low 0.983 | S. cerevisiae deletion strains, locus YLR027C, strain aat2, active compounds read low 0.996 | S. cerevisiae deletion strains, locus YLR039C, strain RIC1, active compounds read low 0.785 | S. cerevisiae deletion strains, locus YLR058C, strain SHM2, active compounds read low 0.98 | S. cerevisiae deletion strains, locus YLR102C, strain apc9, active compounds read low 0.975 | S. cerevisiae deletion strains, locus YLR113W, strain HOG1, active compounds read low 0.993 | S. cerevisiae deletion strains, locus YLR221C, strain rsa3, active compounds read low 0.945 | S. cerevisiae deletion strains, locus YLR258W, strain gsy2, active compounds read low 0.986 | S. cerevisiae deletion strains, locus YLR262C, strain YPT6 (second series), active compounds read low 0.95 | S. cerevisiae deletion strains, locus YLR262C, strain YPT6, active compounds read low 0.901 | S. cerevisiae deletion strains, locus YLR268W, strain sec22, active compounds read low 0.995 | S. cerevisiae deletion strains, locus YLR320W, strain mms22, active compounds read low 0.961 | S. cerevisiae deletion strains, locus YLR330W, strain CHS5, active compounds read low 0.988 | S. cerevisiae deletion strains, locus YLR342W, strain FKS1 (second series), active compounds read low 0.99 | S. cerevisiae deletion strains, locus YLR342W, strain FKS1, active compounds read low 0.972 | S. cerevisiae deletion strains, locus YLR357W, strain rsc2, active compounds read low 0.948 | S. cerevisiae deletion strains, locus YLR370C, strain arc18, active compounds read low 0.959 | S. cerevisiae deletion strains, locus YLR371W, strain rom2, active compounds read low 0.978 | S. cerevisiae deletion strains, locus YLR384C, strain iki3, active compounds read low 0.987 | S. cerevisiae deletion strains, locus YLR418C, strain cdc73, active compounds read low 0.97 | S. cerevisiae deletion strains, locus YML016C, strain PPZ1, active compounds read low 0.994 | S. cerevisiae deletion strains, locus YML032C, strain rad52, active compounds read low 1.01 | S. cerevisiae deletion strains, locus YML120C, strain ndi1, active compounds read low 0.95 | S. cerevisiae deletion strains, locus YML124C, strain tub3, active compounds read low 0.98 | S. cerevisiae deletion strains, locus YMR058W, strain fet3, active compounds read low 0.989 | S. cerevisiae deletion strains, locus YMR078C, strain ctf18, active compounds read low 0.96 | S. cerevisiae deletion strains, locus YMR125W, strain sto1, active compounds read low 0.954 | S. cerevisiae deletion strains, locus YMR129W, active compounds read low 0.983 | S. cerevisiae deletion strains, locus YMR205C, strain PFK2, active compounds read low 0.938 | S. cerevisiae deletion strains, locus YMR223W, strain ubp8, active compounds read low 0.953 | S. cerevisiae deletion strains, locus YMR231W, strain pep5, active compounds read low 0.989 | S. cerevisiae deletion strains, locus YMR307W, strain GAS1, active compounds read low 1.04 | S. cerevisiae deletion strains, locus YNL067W, strain RPL9B, active compounds read low 0.99 | S. cerevisiae deletion strains, locus YNL071W, strain lat1, active compounds read low 0.973 | S. cerevisiae deletion strains, locus YNL153C, strain GIM3, active compounds read low 0.997 | S. cerevisiae deletion strains, locus YNL183C, strain NPR1, active compounds read low 0.931 | S. cerevisiae deletion strains, locus YNL209W, strain ssb2, active compounds read low 0.994 | S. cerevisiae deletion strains, locus YNL233W, strain BNI4, active compounds read low 1 | S. cerevisiae deletion strains, locus YNL248C, strain rpa49, active compounds read low 0.985 | S. cerevisiae deletion strains, locus YNL250W, strain rad50, active compounds read low 0.961 | S. cerevisiae deletion strains, locus YNL271C, strain bni1, active compounds read low 0.972 | S. cerevisiae deletion strains, locus YNL298W, strain CLA4, active compounds read low 0.986 | S. cerevisiae deletion strains, locus YNL307C, strain MCK1, active compounds read low 0.976 | S. cerevisiae deletion strains, locus YNL322C, strain KRE1 (second series), active compounds read low 0.982 | S. cerevisiae deletion strains, locus YNR049C, strain mso1, active compounds read low 0.985 | S. cerevisiae deletion strains, locus YNR052C, strain pop2, active compounds read low 0.986 | S. cerevisiae deletion strains, locus YOL006C, strain TOP1, active compounds read low 0.931 | S. cerevisiae deletion strains, locus YOL012C, strain htz1 1.85 | S. cerevisiae deletion strains, locus YOL147C, strain pex11, active compounds read low 0.986 | S. cerevisiae deletion strains, locus YOR001W, strain rrp6, active compounds read low 1.03 | S. cerevisiae deletion strains, locus YOR061W, strain CKA2, active compounds read low 0.982 | S. cerevisiae deletion strains, locus YOR069W, strain VPS5, active compounds read low 0.991 | S. cerevisiae deletion strains, locus YOR070C, strain gyp1, active compounds read low 0.986 | S. cerevisiae deletion strains, locus YOR080W, strain dia2, active compounds read low 0.984 | S. cerevisiae deletion strains, locus YOR083W, strain WHI5, active compounds read low 0.972 | S. cerevisiae deletion strains, locus YOR106W, strain vam3, active compounds read low 0.955 | S. cerevisiae deletion strains, locus YOR136W, strain idh2, active compounds read low 1 | S. cerevisiae deletion strains, locus YOR144C, strain elg1, active compounds read low 0.992 | S. cerevisiae deletion strains, locus YOR184W, strain ser1, active compounds read low 0.962 | S. cerevisiae deletion strains, locus YOR231W, strain MKK1, active compounds read low 0.977 | S. cerevisiae deletion strains, locus YOR265W, strain rbl2, active compounds read low 0.988 | S. cerevisiae deletion strains, locus YOR270C, strain vph1, active compounds read low 0.933 | S. cerevisiae deletion strains, locus YOR290C, strain snf2, active compounds read low 0.895 | S. cerevisiae deletion strains, locus YOR316C, strain cot1, active compounds read low 0.979 | S. cerevisiae deletion strains, locus YPL051W, strain arl3, active compounds read low 0.983 | S. cerevisiae deletion strains, locus YPL055C, strain LGE1, active compounds read low 0.991 | S. cerevisiae deletion strains, locus YPL078C, strain atp4, active compounds read low 0.96 | S. cerevisiae deletion strains, locus YPL106C, strain sse1, active compounds read low 0.968 | S. cerevisiae deletion strains, locus YPL240C, strain hsp82, active compounds read low 0.989 | S. cerevisiae deletion strains, locus YPL241C, strain CIN2, active compounds read low 0.995 | S. cerevisiae deletion strains, locus YPL256C, strain CLN2, active compounds read low 0.983 | S. cerevisiae deletion strains, locus YPR119W, strain clb2, active compounds read low 0.978 | S. cerevisiae deletion strains, locus YPR141C, strain kar3, active compounds read low 0.961 | S. cerevisiae deletion strains, locus YPR163C, strain tif3, active compounds read low 0.987 | S. cerevisiae deletion strains, locus YPR167C, strain met16, active compounds read low 0.984 | S. cerevisiae deletion strains, strain wtn01, active compounds read low 0.983 | S. cerevisiae strains, strain wild type, active compounds read low 0.994
